Experimental data as given in PubChem BioAssay AID916 (National Center for Advancing Translational Sciences (NCATS), 2007).
Results filed as inconclusive are left out. Unmarked numbers belong to inactive results. Calls of active or inactive are those of the source. The call rests on the fitted dose curve; in most records, active means well fitted activation curve with a large enough effect in the signal ratio, with a control signal flat (not every such curve was filed as active); inconclusive means small, poorly fitted or top-dose-only effect, or a change in a side signal; inactive means flat fitted curve, though single readings scatter; the % refers to the signal ratio.

assay: Confirmation Concentration-Response Assay for Cell signaling CRE-BLA (Fsk stim); details: CHO CRE-bla reporter (cAMP response element driving beta-lactamase), NKH477 EC10 stim, FRET ratio; series mostly up to 38.3 µM; activation: at the top concentration
From the text: NIH Molecular Libraries Screening Centers Network [MLSCN] NIH Chemical Genomics Center [NCGC] MLSCN Grant: 1X01MH079867-01 Assay Provider: Marshall W. Nirenberg, U.S. National Heart, Lung and Blood Institute CRE beta-lactamase Assay Overview Memories persist for different lengths of time, from seconds or minutes to a lifetime. There are two kinds of memory: short-term memory (STM) and long-term memory (LTM). STM lasts for minutes to hours, which maybe mediated by modifications of molecules involved in synaptic functions. LTM lasts for days or longer, and may be due to the formation of new synapses or restructuring of existing synapses. LTM, but not STM, requires gene transcription and synthesis of proteins. CREB (cyclic-AMP Responsive Element Binding Protein) is one of the candidates plays an important role for enhancement of some types of LTM. CREB, a family of transcription factors, regulates the transcription of genes containing cAMP Responsive Elements (CRE). CRE is a nucleotide sequence often found in the promoter regions of genes that are binding sites for CREB. Using a beta-lactamase reporter-gene under control of cAMP responsive element, a cell-based assay [CellSensor(TM) CRE-bla CHO developed by Invitrogen Corp.] was used to measure forskolin-induced signaling. The selected compounds were measured for their ability to modulate positively the action of EC10 NKH 477, a water soluble forskolin, on reporter gene activity. Compounds were screened in a titration series in 1536-well format. Positive modulators were identified based on the AC50 values derived from the screening data.
NCGC Assay Protocol Summary 2000 cells/5uL in Opti-MEM medium containing 0.5% dialyzed FBS, 0.1 mM NEAA, 1 mM sodium pyruvate and 10 mM HEPES was dispensed into 1536-well plates and cells were cultured at 37 degrees Celsius overnight. Next day 23 nL of compounds or DMSO were delivered to each well using a pin tool, and 1uL of EC10 level of NKH 477, or EC100 level of IBMX, a PDE inhibitor, in the present of NKH 477, or assay medium was added. And then the plates were incubated at 37 degrees Celsius for 3 hours. 1 uL of CCF4-dye mixture was added to each well. After incubated at room temperature for 2 hours the plates were measured on an EnVision plate reader at Excitation 405nm, Emission1=460nm and Emission 2=530nm. The %Activity was determined from the ratio of 460nm/530nm. Keywords: NIH Roadmap, MLSCN, MLSMR, qHTS, NCGC, CRE, beta-lactamase reporter-gene assay.

Row | SMILES | activation | Potency
1 | Fc1ccc(C2=Nn3c(Cc4ccccc4)nnc3SC2)cc1 | 12.1% | 
2 | CCCN(CCC)c1nc2ccccc2n2c(C)nnc12 |  | 12.6 µM (active)
3 | COc1ccc(/C(O)=C(\C#N)c2nc3ccccc3n2C)cc1OC |  | 15.8 µM (active)
4 | CCc1nc2nc(C)cc(Nc3cccc(C(F)(F)F)c3)n2n1 |  | 7.94 µM (active)
5 | CCCCCOC(=O)c1[nH]c2c(c1C)C(=O)CC(c1ccco1)C2 (stereo not given) |  | 0.251 µM (active)
